The results in this text go back to PubChem BioAssay (Tox21).

Each structure is given as a SMILES string. Records with an inconclusive call do not appear. Where a call stands in place of a potency, no number is given. Calls of active or inactive are those of the source. Calls follow the shape of the dose curve; as a rule, active = well fitted curve in the direction sought with a large enough effect in the repeat runs; inconclusive = weak or mixed curves; inactive = no such curve, though single readings can be large; an effect the other way counts as inactive or inconclusive.

The nature of one experiment: qHTS assay to identify small molecule agonists of the retinoic acid receptor (RAR) signaling pathway (AID 1159553). Also: potency is read from the fitted curve at half-maximal effect. Particulars: C3RL4 RARE luciferase reporter, agonist, 6 h; series mostly up to 73.3 µM. The essentials: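 Luminescence from a RARE-driven luciferase reporter in C3RL4 cells served as the read-out, measured after 30 min with detection reagent at room temperature. Compounds in DMSO were applied for 6 hr at 37 C following overnight seeding.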
With `CC1CCc2nccnc21` (configuration not stated), the Potency entry is “inactive”.
Same read-out and setting: then `CNC1CCCN(c2c(F)cc3c(=O)c(C(=O)O)cn(C4CC4)c3c2OC)C1` (configuration not stated), with “inactive”; and `CC[C@H]1OC(=O)[C@H](C)[C@@H](O[C@H]2C[C@@](C)(OC)[C@@H](O)[C@H](C)O2)[C@H](C)[C@@H](O[C@@H]2O[C@H](C)C[C@H](N(C)C)[C@H]2O)[C@](C)(O)C[C@@H](C)/C(=N\OCOCCOC)[C@H](C)[C@@H](O)[C@]1(C)O`, with “inactive”.
On the same count and under the same terms, for `CCCCOC(=O)CCCCC(=O)OCCCC` the value was “inactive”; for `CCc1ccc(C)cc1`, “inactive”.
Consider `CC(=O)OCC1=C(C(=O)O)N2C(=O)[C@@H](NC(=O)CSc3ccncc3)[C@H]2SC1`, for which the Potency result was “inactive”.
Still for that read-out and setting: then `COC(CC(C)CCCC(C)(C)O)OC` (configuration not stated), with “inactive”; and `O=C(O)/C=C/c1ccc(O)c(O)c1`, with “inactive”; and `O=C1NC(=O)c2cccc3cccc1c23`, with “inactive”.
Still for that read-out and setting: for `O=[N+]([O-])c1ccc2ncccc2c1` the value was “inactive”; for `Cc1cn([C@H]2C[C@H](F)[C@@H](CO)O2)c(=O)[nH]c1=O`, “inactive”.
Still for that read-out and setting: for `CCCCCCOC(=O)CCCCC` the value was “inactive”; for `CCC(C)(C)C(=O)O`, “inactive”; for `CCC1CCC(CCC(=O)O)C1` (configuration not stated), “inactive”.
Turning to `Nc1c(Cl)cc(Cl)cc1[N+](=O)[O-]`, the Potency entry is “inactive”.
Same read-out and setting: for `c1ccc(CCCc2ccncc2)cc1` the value was 68.6 µM (active).
On the same count and under the same terms, then `COc1ccc(-n2nc(C(F)F)cc2-c2ccc(S(C)=O)cc2)cc1` (configuration not stated), with “inactive”; and `O=C1c2ccccc2C(=O)c2c(O)ccc(O)c21`, with “inactive”; and `CCOC(=O)C(C)O` (configuration not stated), with “inactive”.
Still for that read-out and setting: for `CC(C)(C)C(O)/C=C/c1ccc2c(c1)OCO2` (configuration not stated) the value was 29.8 µM (active).
On to `C=C(C)c1ccccc1`, for which the Potency entry was “inactive”.
For the molecule `O=C(O)CCC(=O)c1ccc(-c2ccccc2)cc1`, the Potency was 11.9 µM (active).
Same read-out and setting: for `COc1cc(NC(C)CCCN)c2ncccc2c1` (configuration not stated) the value was “inactive”; for `CCCCCCCCCCCCCCCC(=O)OCC`, “inactive”.
Same read-out and setting: then `CC(=O)OCC(C)C`, with “inactive”.
Still for that read-out and setting: then `Cc1ccc2c(c1)CCCN2`, with “inactive”; and `CCO[Si](C)(CCCOCC1CO1)OCC` (configuration not stated), with “inactive”; and `CC1CCCC(=O)C1=O` (configuration not stated), with “inactive”.
`CC(C)C(=O)OCCOc1ccccc1`: the Potency entry was “inactive”.

Another experiment can be described thus: qHTS assay to identify small molecule antagonists of the estrogen related receptor (ERR) signaling pathway - cell viability counter screen (AID 1224818). The following applies: ERR reporter cell line viability counter screen; series mostly up to 46.1 µM. Summed up: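 Multiplexed counter screen to separate cytotoxic compounds from true ERR modulators. ERR cells received DMSO-dissolved compounds after a 6 h pre-incubation, were exposed 17.5 h at 37 C, then assayed with CellTiter-Fluor fluorescence.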
Regarding `O=NN(CCCl)C(=O)NCCCl`, the result was inactive.
Still for that read-out and setting: for `O=C(O)/C=C/c1ccc(O)c(O)c1` the value was “inactive”.
The same measure, in the same setting: for `CC(CCc1ccc(O)cc1)NCCc1ccc(O)c(O)c1` (configuration not stated) the value was “inactive”.
As to `CCN(CC)CCNC(=O)c1cc(Cl)c(N)cc1OC`, the outcome was inactive.

A further experiment can be described thus: qHTS assay to identify small molecule antagonists of the estrogen related receptor signaling pathway with the pleiotropic PPARgamma coactivator (PGC) cell viability counter screen (AID 1224822). The following applies: ERR/PGC reporter cell line viability counter screen; series mostly up to 46.1 µM. Summed up: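 Cells: PGC/ERR, 2,000/well, 1536-well format. Pre-incubation 6 h, 37 C/5% CO2. Compound exposure 17.5 h, 37 C. Detection: CellTiter-Fluor, 30 min, fluorescence.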
As for `O=NN(CCCl)C(=O)NCCCl`, the molecule was classed as inactive.
In the case of `O=C(O)/C=C/c1ccc(O)c(O)c1`, the molecule was classed as inactive.
Same read-out and setting: then `CC(CCc1ccc(O)cc1)NCCc1ccc(O)c(O)c1` (configuration not stated), with “inactive”; and `CCN(CC)CCNC(=O)c1cc(Cl)c(N)cc1OC`, with “inactive”.
